Screening data deposited in PubChem BioAssay by several laboratories.
Only some compounds are listed: those with a hit (about 1.6% of all), similar ones and a draw of the others.
NALP3 yeast inh – NALP3 inflammasome inhibitors in reconstituted yeast, primary screen, luminescence, uHTS; hit rate 0.39% among 330,000; Yeast reconstituted NLRP3/ASC/caspase-1, beta-gal luminescence, 24 h; inhibition, % at 10 µM; AID 2825, 2010;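 active = inhibition of 50% or more; inactive = inhibition below 50%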;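 also: plate controls were induced DMSO wells for no effect and uninduced yeast grown without galactose for full effect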
NALP1 yeast inh – NALP1 inflammasome inhibitors in reconstituted yeast, colorimetric, S. cerevisiae, triplicate retest. hit rate 0.61% among 280,000. inhibition, % at 10 µM. S. cerevisiae NALP1/ASC/caspase-1 growth, X-gal OD620, 72 h; in the data active = inhibition mostly above about 24%, no sharp cut-off; inactive = mostly below about 32%
V-ATPase pHluor – regulators of yeast V-ATPase proton pumping, primary screen, pHLuorin cytosolic pH fluorescence | S. cerevisiae | response, % at 10 µM | hit rate 0.37% among 350,000; in the data active = response mostly above about 7.3%, no sharp cut-off; inactive = mostly below about 5.4%; also: actives read high
CR mimetic SO – reduction of superoxide in aged yeast, primary screen, HTS | superoxide response (% of plate mean), % at 10 µM | S. cerevisiae aged cells, superoxide DHE fluorescence; stronger effect = lower value | hit rate 0.18% among 330,000;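 active = superoxide response under a set limit, about three screen SD below normal, cut at about 65% in these data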;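 also: yeast aged for seven days with compound at 30 °C before DHE staining; 100% = average MFI of all compound-treated wells on the plate with controls excluded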
Rce1 inhib – yeast Rce1p protease inhibitors, primary screen, biochemical, fluorescence, cell-free homogeneous; CAAX prenyl protease 2 (Saccharomyces cerevisiae (strain ATCC 204508 / S288c)), Q03530; yeast membranes, quenched prenylated peptide cleavage fluorescence; calls only; hit rate 0.27% among 290,000;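 active = fall in fluorescence gain of 50% or more versus controls, with final raw signal at or below 3038400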;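 also: plate controls were neutral control wells for no effect and wells lacking membranes for full effect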
PERK inh – block of dimerizer-induced PERK translation repression, primary screen, PERK inhibitor project, CHO PERK-DD cells, SEAP luminescence, HTS. CHO PERK-DD fusion, SEAP luminescence translation reporter. inhibition, % at 5.6 µM. hit rate 0.17% among 220,000. AID 1416, 2008;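 active = inhibition above the mean inhibition of all tested compounds plus 3 SD, set separately per screening campaign, cut at about 2.9% in these data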;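 also: PERK kinase domain activated by AP20187 dimerizer at 100 nM; 0% = DMSO with dimerizer and 100% = rapamycin at 8.4 µM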
Target sequence (Q9NZJ5 whole entry, looked up, the tested form may be a part): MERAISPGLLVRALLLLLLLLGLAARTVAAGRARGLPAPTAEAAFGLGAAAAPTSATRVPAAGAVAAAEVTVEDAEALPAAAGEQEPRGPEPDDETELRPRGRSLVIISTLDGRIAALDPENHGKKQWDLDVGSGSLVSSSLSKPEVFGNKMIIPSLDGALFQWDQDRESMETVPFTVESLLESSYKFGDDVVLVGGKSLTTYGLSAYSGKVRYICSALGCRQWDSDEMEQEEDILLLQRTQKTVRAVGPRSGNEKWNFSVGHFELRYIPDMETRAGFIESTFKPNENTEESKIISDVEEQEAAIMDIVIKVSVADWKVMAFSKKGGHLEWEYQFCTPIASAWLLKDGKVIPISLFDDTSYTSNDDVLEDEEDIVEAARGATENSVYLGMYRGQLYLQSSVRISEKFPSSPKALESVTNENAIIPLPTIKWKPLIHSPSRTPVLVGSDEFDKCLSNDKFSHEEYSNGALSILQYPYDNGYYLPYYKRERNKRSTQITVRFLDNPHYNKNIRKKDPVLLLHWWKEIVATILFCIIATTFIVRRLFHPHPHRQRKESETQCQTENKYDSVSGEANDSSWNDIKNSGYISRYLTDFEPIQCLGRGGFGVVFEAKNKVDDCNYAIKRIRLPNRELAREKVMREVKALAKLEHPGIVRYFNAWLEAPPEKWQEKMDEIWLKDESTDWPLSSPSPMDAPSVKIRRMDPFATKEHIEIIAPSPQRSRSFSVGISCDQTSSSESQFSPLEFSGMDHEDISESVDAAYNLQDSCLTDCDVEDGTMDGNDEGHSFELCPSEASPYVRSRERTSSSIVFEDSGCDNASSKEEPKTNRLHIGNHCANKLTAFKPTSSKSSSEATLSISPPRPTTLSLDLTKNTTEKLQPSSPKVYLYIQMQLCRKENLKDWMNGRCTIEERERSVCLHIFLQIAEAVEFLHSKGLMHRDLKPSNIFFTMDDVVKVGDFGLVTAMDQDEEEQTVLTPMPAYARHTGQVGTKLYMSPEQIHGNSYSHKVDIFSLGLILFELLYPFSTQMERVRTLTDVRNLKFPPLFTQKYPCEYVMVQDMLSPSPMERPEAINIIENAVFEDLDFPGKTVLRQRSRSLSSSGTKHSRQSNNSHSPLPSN
Superoxide pick – superoxide lowering in aged yeast cells, confirmation, cherry picked compounds; hit rate 1% among 850; S. cerevisiae aging, superoxide DHE fluorescence; stronger effect = lower value; superoxide response (% of plate), % at 10 µM; shares compounds with CR mimetic SO;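 active = superoxide signal below 65% of the plate average of sample wells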;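 also: cells aged with compound for 7 days at 30 degrees C before staining; 100% equals mean DHE fluorescence of all compound wells on the plate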
DHE counter – DHE quenching or ROS scavenging interference in aged yeast, artefact control for yeast caloric restriction mimetic project, S. cerevisiae BY4741, flow cytometry; shares compounds with CR mimetic SO; DHE fluorescence; stronger effect = lower value; fluorescence response, % at 10 µM; 850 tested, under 10 active;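 active = fluorescence response below 15%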;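 also: percent of the mean fluorescence averaged over all compound wells on the plate; lower means stronger quenching of DHE signal or ROS scavenging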
* = called active by the depositor; i = inactive; nt = no result given.

SMILES	NALP3 yeast inh	NALP1 yeast inh	V-ATPase pHluor	CR mimetic SO	Rce1 inhib	PERK inh	Superoxide pick	DHE counter
COc1cccc(NC(=O)c2nc(SC)ncc2Cl)c1	10.0	-3.9	-0.2	105.5	i	nt	115.6	122.9
C=CCC[C@H](Cc1ccc(F)cc1)C(=O)OC[C@@H](Cc1c[nH]c2ccccc12)NC(=O)[C@H](CC=C)CC(=O)N(CCO)Cc1ccccc1	8.2	nt	2.0	103.3	nt	nt	nt	nt
Cc1ccc(NC(=O)CN2CCN(c3ccccn3)CC2)c(Cl)c1	37.7	9.8	4.8	81.6	i	-0.3	113.7	130.3
CCc1ccc(CN(Cc2cccnc2)C(=O)/C=C/c2ccc(OC)cc2)cc1	4.4	11.8	-2.1	101.7	i	nt	nt	nt
CC1(C)CC(=O)c2c(-c3cccs3)n[nH]c2C1	3.1	45.2	1.9	63.8*	i	-1.3	105.2	95.3
CCCCn1nc(C(=O)NC2CCCCC2)c2ccccc2c1=O	nt	nt	2.5	nt	nt	nt	nt	nt
COc1ccc(NC(=O)c2nc(SC)ncc2Cl)cc1	12.7	nt	-3.7	109.2	i	0.7	nt	nt
Cc1c(C(=O)Nc2cccc(S(=O)(=O)N3CCCC3)c2)oc2ccccc12	-31.8	nt	-0.7	98.0	i	1.1	nt	nt
COc1ccc(S(=O)(=O)N2CCC3(CC2)CC(=O)c2ccccc2O3)cc1C	7.5	nt	-2.9	65.3*	i	nt	100.1	96.1
CN[C@H](C)C(=O)NC[C@H]1O[C@@H](n2cc(C)c(=O)[nH]c2=O)C[C@@H]1O	nt	nt	-2.3	nt	nt	nt	nt	nt
O=C(NCC1CCCO1)c1cccc(S(=O)(=O)Nc2ccccc2Cl)c1 (stereo unspecified)	nt	nt	1.8	nt	nt	nt	nt	nt
CCCn1c(=O)c(C(=O)NCc2ccc(OC)c(OC)c2)c(O)c2ccccc21	9.8	31.8	-5.5	62.7*	i	0.0	108.7	108.4
COc1ccc(-c2ccc(=O)[nH]n2)cc1	15.0	4.1	5.2	79.4	i	-0.4	nt	nt
CSc1ncc(Cl)c(C(=O)Nc2ccccc2C)n1	5.3	7.2	1.4	102.5	i	nt	101.2	107.0
N#CC(c1ccc(N)cc1)C(CC(=O)c1ccccc1)c1ccccc1 (stereo unspecified)	nt	nt	-1.9	nt	nt	nt	nt	nt
Cc1ccc(S(=O)(=O)N2CC(O)CC2C(=O)O)cc1 (stereo unspecified)	-3.9	6.0	-1.3	92.4	i	nt	110.2	109.1
Cc1cc(NS(C)(=O)=O)c(=O)n(Cc2cccc(C(F)(F)F)c2)c1	nt	nt	-3.3	nt	nt	nt	nt	nt
OC(c1ccc(Cl)cc1)C(O)c1nc2ccccc2[nH]1 (stereo unspecified)	-11.3	-9.0	-2.5	102.5	i	1.2	nt	nt
COc1cc2ccc(CC(N)=O)cc2cc1OC	nt	nt	-0.8	nt	nt	nt	nt	nt
O=C(CN1CCN(c2ccc([N+](=O)[O-])cc2)CC1)Nc1ccccn1	13.1	2.1	2.7	60.2*	i	1.1	107.3	114.9
COC(=O)c1cccc(S(=O)(=O)N2CCCC2)c1	5.4	3.4	3.4	90.8	i	-0.4	98.4	87.1
CC(C)CCC(CCNCc1ccccn1)c1ccc(Cl)cc1 (stereo unspecified)	12.3	27.8	-2.2	48.0*	i	nt	106.6	108.9
O=C(CN1CCN(c2ccccn2)CC1)Nc1ccccc1Br	20.0	17.4	1.7	94.3	i	nt	108.4	98.6
O=C(Nc1ccc2ccccc2c1)c1ccccc1Cl	nt	nt	-0.9	nt	nt	nt	nt	nt
CC1=C(C(=O)N(C)C)CC(CC(=O)NCCCCc2ccccc2)C(=O)N1Cc1ccccc1 (stereo unspecified)	nt	nt	0.5	nt	nt	nt	nt	nt
SMILES	NALP3 yeast inh	NALP1 yeast inh	V-ATPase pHluor	CR mimetic SO	Rce1 inhib	PERK inh	Superoxide pick	DHE counter
COc1ccccc1N(C)S(=O)(=O)c1ccc(C(=O)OCC(=O)Nc2ccc(C(N)=O)cc2)cc1	-2.7	nt	0.5	95.8	nt	nt	nt	nt
Cc1cc(C)cc(NC(=O)COC(=O)CCCC2=NS(=O)(=O)c3ccccc3N2)c1	3.7	-2.4	1.1	93.3	i	0.6	nt	nt
COc1cc2[nH]c(=O)n(CCCCCC(=O)N3CCN(c4ccccc4)CC3)c(=O)c2cc1OC	5.6	0.5	-0.1	64.2*	i	-1.7	95.4	92.9
C=CCN(CC=C)CC(O)Cn1c2ccccc2c2ccccc21 (stereo unspecified)	12.3	8.5	0.0	96.6	i	-2.2	92.1	98.1
Cc1cccc(-c2nnc(SCC#N)n2-c2ccccc2)c1	3.7	24.8	-2.2	94.0	i	0.5	nt	nt
NC(=O)NC(=O)Nc1ccccc1Cl	0.4	18.1	0.1	106.7	i	-0.1	nt	nt
COc1ccc(-c2cc(C(=O)N3CCCC3)c3ccccc3n2)cc1	27.5	25.6	-2.6	90.4	i	nt	nt	nt
NC(=S)NN=C1C=CCCC1	nt	nt	1.1	nt	nt	nt	nt	nt
C[C@@]12CCC3[C@@](CCC4[C@@]3(C)CCC[C@@]4(C)C(=O)N3CCOCC3)(CC1=O)C2 (stereo partly specified)	29.5	nt	-1.1	96.9	nt	nt	nt	nt
O=C(O)c1cc(N/C(=N\S(=O)(=O)c2ccc(F)cc2)c2ccccc2)ccc1O	4.1	nt	2.9	nt	nt	nt	nt	nt
Cc1cnc(C=O)c2cccc([N+](=O)[O-])c12	nt	nt	5.3	nt	nt	nt	nt	nt
COc1ccc(-c2c(-c3cc(OC)cc(OC)c3)n(C)c3ccc(-c4ccc(SC)cc4)cc23)cc1	8.5	nt	-3.9	65.4*	nt	nt	97.1	96.4
CS(=O)(=O)n1nc(-c2ccc(Cl)cc2)nc1N	8.8	16.1	2.5	110.8	i	-0.3	nt	nt
COc1ccc(C(=O)OCC(=O)NC2CC2)cc1	nt	nt	4.3	nt	nt	nt	nt	nt
O=C(c1cc(C2CC2)nn1-c1ccccc1)N1CCN(S(=O)(=O)c2ccccc2F)CC1	nt	nt	1.7	nt	nt	nt	nt	nt
COc1ccccc1NC(=O)CN1CCN(c2ccccn2)CC1	14.3	16.0	2.2	136.3	i	0.2	99.3	117.4
Cc1ccc(C(=O)N2CCN(c3ccccc3)CC2)cc1C	23.5	30.0	-0.3	91.2	i	0.0	90.0	89.1
Cc1cc(C)cc(OCc2nc(-c3cccnc3)no2)c1	29.0	-2.2	-1.6	96.8	i	0.1	nt	nt
Nc1ncnc(N)c1NC(=O)c1ccc(OCc2ccccc2)cc1	nt	nt	0.1	nt	nt	nt	nt	nt
NC(=O)Nc1ccc(Cl)cc1	-2.4	nt	3.3	98.3	i	2.9	nt	nt
